# From PubChem
# Hits are enriched below; roughly 2.8% of the tested compounds scored in any of these assays.
# TROY signal inh – inhibitors of TROY-driven NF-kB signaling, primary screen, Q293 LMP1-TROYcd cells, NF-kB luciferase, uHTS. Q293 LMP1-TROYcd NF-kB luciferase reporter, 4 h. inhibition, % at 10 µM. 360,000 compounds, 0.98% hits. AID 1347056, 2019;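 active means compounds whose plate-normalised and pattern-corrected inhibition of the luciferase reporter signal at the single screening dose is 50% or more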
# EWS-Fli inh – EWS/Fli-driven NR0B1 reporter inhibitors, primary screen, A673 cells, NR0B1 luciferase, luminescence, MLPCN library. viability-normalised. inhibition, % at 12.6 µM. 350,000 compounds, 0.67% hits. AID 651661, 2012;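 active means mean inhibition of at least 50% after viability correction, with every replicate also passing that limit; inconclusive means mean reaches 50% but only one of two replicates passes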;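 further: firefly luciferase signal divided by Alamar Blue viability fluorescence both relative to DMSO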
# TWEAK Fn14 block – inhibitors of TWEAK-Fn14 signaling, primary screen, luciferase reporter cells, uHTS; AID 1159606, 2016; inhibition, % at 10 µM; TWEAK-stimulated Fn14 reporter cells, luciferase luminescence, 8 h; 360,000 compounds, 2% hits; in the data active means inhibition above about 50%
# PAX8 reporter – inhibitors of PAX8-driven TPO luciferase reporter, primary screen, RMG-I cells, single concentration. 360,000 compounds, 1.2% hits. inhibition, % at 12.6 µM. SteadyGlo, 24 h;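 active means mean replicate inhibition at least 60% with every replicate also reaching 60%; inconclusive means only one of the two criteria is met; inactive means mean below 60% and not all replicates reaching 60%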;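 further: luciferase light reporting Pax8 driven TPO promoter activity; plate controls were median of neutral control wells for no effect and mitoxantrone controls for full effect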
# LGR2 inh – inhibitors of bursicon-induced LGR2 CRE-luciferase signal, primary screen, cell-based, HEK293, CRE-luciferase reporter, bursicon stimulation | Drosophila bursicon receptor LGR2 (rickets) | inhibition, % at 9.99 µM | bursicon-stimulated, 4 h | 380,000 compounds, 0.35% hits;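 active means drop in luminescence signal, shown as inhibition above about 50% in the replicate tests, limit read from the data, passing the limit was not always enough; inconclusive means probably only some replicates passing the limit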;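 further: agonist challenge used bursicon conditioned medium at about half maximal strength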
# Starred values were filed as active, the others as inactive; ? = inconclusive; · = no result shown.
SMILES,TROY signal inh,EWS-Fli inh,TWEAK Fn14 block,PAX8 reporter,LGR2 inh
Cc1cc(C)n(-c2nc(NCCN(C)C)c3c4c(sc3n2)CCCC4)n1,-26,19,-51,97*,47
COc1ccccc1C#Cc1ccc([C@@H]2[C@H]3CN(C(=O)C4CCC4)CCCCN3[C@H]2CO)cc1,·,17,·,7,-1
Cc1cc(C(=O)Nc2ccc3c(c2)C(=O)N(C)[C@H]2CC[C@H](CC(=O)NCc4ccc(-c5ccccc5)cc4)O[C@H]2CO3)no1,·,20,·,47,16
Cc1cccc(S(=O)(=O)N2CC[C@@H]3[C@H](CO)N(C)c4ccc(C#Cc5ccc(F)cc5)cc4[C@@H]32)c1,·,19,·,91*,·
C[C@@H]1CN([C@@H](C)CO)C(=O)Cc2cc(NC(=O)NC3CCCCC3)ccc2O[C@H]1CN(C)Cc1ccc(-c2ccccc2)cc1,·,17,·,79*,22
C/C=C/c1ccc2c(c1)O[C@H](CN(C)C(=O)c1ccccc1F)[C@@H](C)CN([C@@H](C)CO)S2(=O)=O,·,1,·,·,-25
O=C(O)c1ccc(/C=C2\COc3ccccc3C2=O)cc1,-6,-26,78*,-5,29
COc1ccc(-n2ncc3c(NCC(C)C)ncnc32)cc1,31,·,50*,·,0
CCOC(=O)N1CCN(c2ncnc3c2[nH]c2ccc(F)cc23)CC1,42,·,38,34,·
Oc1cc(NCc2cccnc2)ccc1-c1nc2ccccc2o1,-38,·,103*,-197,·
N/C(=N\OC(=O)c1ccc(Cl)cc1)c1[nH]ncc1Br,18,27,65*,-86,61*
O=C(C[C@H]1C=C[C@H](NS(=O)(=O)c2cccc(F)c2)[C@@H](CO)O1)N1CCCCC1,·,5,·,-1,18
Cc1ccc(C(C(=O)NC2CCCCC2)N(Cc2cccnc2)C(=O)c2csnn2)cc1 (stereo not given),11,-1,92*,3,-5
O=C1c2ccc3c4c(ccc(c24)C(=O)N1c1cccc(O)c1)CC3,-46,-3,-72,-1,-25
O=C(O)c1ccc(N/N=C/c2cn(Cc3ccccc3F)c3ccccc23)cc1,31,-68,33,-166,-57
Cc1noc(C)c1NC(=O)Nc1ccc2c(c1)C(=O)N([C@@H](C)CO)C[C@H](C)[C@H](CN(C)S(C)(=O)=O)O2,·,-1,·,·,-7
CCOc1cc(/C=N/Nc2nc(-c3cccc(S(=O)(=O)N4CCCC4)c3)cs2)ccc1O,15,·,61*,4,33
CC(=O)N1[C@H](C(=O)NC2CCC2)[C@@H](CO)[C@@H]2Cn3c(ccc(-c4ccc(F)cc4)c3=O)[C@@H]21,·,3,·,·,7
CCOc1ccc2[nH]c3c(N4CCC5(CC4)OCCO5)ncnc3c2c1,·,46,·,14,·
COc1ccc(C2c3[nH]c4ccccc4c3C[C@H]3C(=O)N(c4ccccc4C(=O)N4CCC(C(=O)O)CC4)C(=O)N23)cc1 (stereo not given in full),-4,3,2,·,-4
O=C(C[C@H]1C[C@@H]2c3cc(NC(=O)C4CCC4)ccc3O[C@@H]2[C@H](CO)O1)NCc1ccc(-c2ccccc2)cc1,·,5,·,28,6
COc1nc(Nc2nc3ccccc3c(=O)[nH]2)nc2ccc(C)cc12,2,35,55*,76*,52*
CCn1c(=O)c2c(cnn2C)c2ccccc21,43,·,58*,-17,·
C=CCn1c(SCC(=O)Nc2sccc2C(N)=O)nc2ccc(Cl)cc2c1=O,49,·,73*,·,·
CN(Cc1ccccc1)C(=O)N[C@@H](Cc1ccccc1)C(=O)O,·,·,81*,·,·
SMILES,TROY signal inh,EWS-Fli inh,TWEAK Fn14 block,PAX8 reporter,LGR2 inh
COc1ccc(C=C(C(C)=O)C(=O)c2ccccc2)cc1,-2,-7,28,21,17
Cc1ccc(-c2cc3c(nn2)-c2ccccc2C3=O)cc1,75*,84*,96*,79*,92*
C[C@H](CO)N1C[C@H](C)[C@H](CN(C)Cc2ccc(-c3ccccc3)cc2)Oc2ccc(NC(=O)NC3CCCCC3)cc2CC1=O,·,3,·,16,35
O=C(C[C@H]1CC[C@H]2[C@@H](COC[C@@H](O)CN2Cc2ccccc2)O1)NCCc1ccccc1,·,-1,·,19,5
CCn1c(CNC(=O)C2CCCCC2)cc2cc(C)ccc21,14,10,54*,3,0
COc1cccc(-c2ccc([C@H]3[C@H](CO)N(C(C)=O)C34CN(C(C)=O)C4)cc2)c1,·,1,·,·,11
Cc1cc(C)c(S(=O)(=O)/N=C2\C=C(Nc3ccc(C(=O)O)cc3)C(=O)c3ccccc32)c(C)c1,62*,-37,96*,?,3
COc1ccc(-c2ccc3c(c2)[C@H]2[C@H](CCN2S(=O)(=O)c2ccc(F)cc2)[C@H](CO)N3C)cc1,·,5,·,94*,16
COc1cc(C2c3cc4c(cc3OC(NNC(N)=O)C2C)OCO4)cc(OC)c1OC (stereo not given),17,54*,7,75*,-9
O=C(CSCC(=O)N1CCCc2ccccc21)Nc1nc(-c2ccccc2)cs1,45,-11,52*,-8,14
C[C@@H]1CN([C@@H](C)CO)C(=O)c2cc(/C=C/c3ccccc3)cnc2O[C@@H]1CN(C)C(=O)Cc1cccnc1,·,-4,·,-4,5
CCCCn1c(NS(=O)(=O)c2ccccc2)c(S(=O)(=O)c2ccc(C)cc2)c2nc3ccccc3nc21,70*,8,32,5,·
C[C@H]1CN([C@@H](C)CO)C(=O)c2cc(-c3ccncc3)cnc2O[C@H]1CN(C)C(=O)c1ccncc1,·,-5,·,·,6
Cc1ccc(CSc2nccc(-c3c(C)nc4ccccn34)n2)cc1,41,56*,57*,4,14
COc1ccc2c3c([nH]c2c1)[C@H](CO)N(C)CC31CN(S(=O)(=O)c2ccc(C)cc2)C1,·,9,·,·,-14
Cc1cccc(OCc2cc(-c3ccccc3)no2)c1C,-41,-121,-48,-188,-105
COc1ccc(S(=O)(=O)Nc2ccc3c(c2)C(=O)N([C@H](C)CO)C[C@H](C)[C@@H](CN(C)Cc2ccc(C(F)(F)F)cc2)OCCCC[C@H](C)O3)cc1,·,6,·,104*,-4
O=S(=O)(c1ccc2c(c1)OCCO2)N1CCC(c2nc3ccccc3s2)CC1,43,6,53*,·,21
CC(C)NC(=O)N(C)C[C@H]1Oc2ccc(NC(=O)CCCN(C)C)cc2C(=O)N([C@H](C)CO)C[C@@H]1C,·,5,·,2,21
